Screens as filed in PubChem BioAssay.
HTR5A ag: activates human HTR5A in OPRM1-OPRD1 agonist counter-screen; P47898; HTR5A agonist assay, luminescence, cell-based; activation, % at 9.3 µM; 340,000 tested, 0.61% active; AID 504692; in the data active = activation mostly above about 9.5%, no sharp cut-off; inactive = mostly below about 7.6%;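 also: 0% = cells with vehicle only and 100% = reference agonist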
OPRM1-OPRD1 inv: inverse agonists of human mu-delta opioid receptor heterodimerization; 340,000 tested, 0.21% active; cell-based MOR-DOR heterodimer luminescence, inverse agonism; P35372+P41143; inhibition, % at 9.3 µM; AID 504357; in the data active = inhibition above about 22%, passing the limit was not always enough;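 also: 0% = cells with DMSO and 100% = wells without cells with DMSO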
HTR5A inv ctr: counter-screen for OPRM1-OPRD1 inverse agonists: human HTR5A inverse agonism | P47898 | HTR5A cell line, luminescence | inhibition, % at 9.3 µM | 340,000 tested, 0.083% active | AID 504634; in the data active = inhibition mostly above about 23%, no sharp cut-off; inactive = mostly below about 18%;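 also: 0% = cells with DMSO and 100% = no-cell wells with DMSO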
OPRM1-OPRD1 ag: OPRM1-OPRD1 heterodimerization agonism. P35372+P41143. cells, luminescence. activation, % at 9.3 µM. 340,000 tested, 0.3% active. AID 504326; in the data active = activation above about 18%;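 also: 0% = vehicle-treated cells and 100% = reference agonist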
HTR2A ag: agonists of mouse serotonin 5-HT2A receptor (HTR2A) | P35363 | CHO-K1 mHTR2A beta-arrestin complementation, luminescence; percent of 30 µM serotonin response | activation, % at 7.6 µM | 360,000 tested, 0.66% active | AID 624169;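 active = activation above a run cutoff, the mean activation of all tested compounds plus 3 SD, cut at about 14% in these data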;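 also: 0% = plate median of compound wells and 100% = 30 µM serotonin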
OPRM1 ag: activates human mu opioid receptor in HTR2A counterscreen. shares compounds with HTR2A ag. U2OS OPRM1 beta-arrestin PathHunter, luminescence; DMSO 0%, DAMGO 9.3 µM 100%. activation, % at 9.3 µM. 2,300 tested, 5.3% active;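 active = mean activation above the mean of DMSO-only wells plus 3 SD, cut at about 0.5% in these data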
m5-HT2A ag conf: confirmation of mouse HTR2A serotonin receptor agonists | shares compounds with HTR2A ag | CHO-K1 PathHunter beta-arrestin recruitment, luminescence; DMSO 0%, 30 µM serotonin 100% | activation, % at 7.6 µM | 2,300 tested, 19% active | AID 624381;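 active = mean activation across triplicates above the hit threshold derived in the original primary screen, cut at about 15% in these data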
* marks the source's active call; other numbers are inactive results; · = no result given. Most compounds without a hit are left out; they make up all but 1.6% or so of the library.

SMILES	HTR5A ag	OPRM1-OPRD1 inv	HTR5A inv ctr	OPRM1-OPRD1 ag	HTR2A ag	OPRM1 ag	m5-HT2A ag conf
Fc1cccc(CNCCc2c[nH]c3ccccc23)c1	4	-7	-14	1	35*	0	39*
O=c1[nH]c2ccccc2n1C1CCN(C(c2cccs2)c2nnnn2-c2ccc3c(c2)OCCO3)CC1 (configuration not stated)	·	·	·	·	14*	·	17*
CC(O)CNc1ccc([N+](=O)[O-])c2cccnc12 (configuration not stated)	-2	9	8	-1	-3	·	·
CCCN1CCc2cc(O)cc3c2[C@H]1Cc1ccc(O)c(O)c1-3	2	-39	-8	7	48*	0	171*
CCN(CC)C(=O)COc1cc(C)cc2oc(=O)c3c(c12)CCCC3	7	5	-25	-1	14*	0	-4
Cc1cccc(CNCCc2c[nH]c3ccccc23)c1	3	-15	-26	3	33*	0	15*
COC(=O)C1=C(c2cccc(C#N)c2)C[C@@H]2CC[C@H]1N2C(=O)NCC1CC1	1	4	-5	-1	1	·	·
CC12CN3CC(c4ccccc4)(CN(C1)C31CCCCC1)C2=O	0	4	4	-1	16*	0	0
Cc1ccccc1CN1CCN(C(=O)Cc2ccccc2)CC1	-1	10	3	-2	17*	-1	1
COc1ccc2[nH]cc(CCN(C)C)c2c1	·	8	·	-1	49*	-1	36*
O=C1NCN(c2ccccc2)C12CCN(C(c1ccccc1)c1nnnn1C1CCCC1)CC2 (configuration not stated)	·	·	·	·	-1	·	·
O=C(O)c1nn(Cc2ccc(Cl)cc2Cl)c2ccccc12	-2	8	7	-1	-3	·	·
Cc1nn(Cc2ccccc2)c(C)c1C(=O)O	3	11	-4	-2	15*	0.6*	6
FC(F)(F)c1cccc(NC2=NCCCS2)c1	4	12	6	-2	-2	·	·
O=C(Cc1ccccc1)N1CCN(Cc2ccc(Cl)cc2)CC1	-1	0	5	0	1	·	·
O=[N+]([O-])c1ccccc1CNCCc1c[nH]c2ccccc12	9	11	-34	-2	2	·	·
OC(CCNCCc1c[nH]c2ccccc12)C(F)(F)Cl (configuration not stated)	0	7	1	-2	-1	·	·
C=CCc1cc(C=C2C(=O)N(C)C(=O)N(C)C2=O)cc(OCC)c1OCc1ccccc1	5	-15	7	3	-3	·	·
O=c1[nH]c2ccccc2n1C1CCN(C(c2ccccc2OC(F)(F)F)c2nnnn2-c2ccc3c(c2)OCCO3)CC1 (configuration not stated)	·	·	·	·	15*	·	11
COc1cc(C[C@@H](C)N)c(OC)cc1I	2	6	-6	-1	61*	0	26*
CCN1CCN(c2cc(N3CCCC3)c(F)cc2[N+](=O)[O-])CC1	0	12	-32	-2	-8	·	·
COc1ccc2oc3c(c2c1)NC(=O)CN=C3c1ccccc1	1	-4	3	1	2	·	·
CC(N)Cc1c[nH]c2c1ccc1ccccc12 (configuration not stated)	5	9	-17	-2	-9	·	·
Cc1nn(Cc2ccccc2)c(C)c1C(=O)NCc1ccccc1F	-5	15	13	-3	-4	·	·
c1ccc(CNCCc2c[nH]c3ccccc23)cc1	12	-4	-19	1	41*	-1	20*
Clc1ccccc1CNCCc1c[nH]c2ccccc12	·	·	·	·	23*	1.1*	51*
O=C(COc1ccccc1)N1CCN(Cc2c[nH]c3ccccc23)CC1	15	8	-38	-1	16*	0	7
COc1cccc(CN2CCN(C(=O)Cc3ccccc3OC)CC2)c1	1	4	-5	-1	19*	0	10
CN1CCc2cc(O)cc3c2[C@H]1Cc1ccc(O)c(O)c1-3	-1	-8	-9	1	57*	0	152*
